The list is not random: actives were taken first. Their share in the collection is about 7.4%.
ELG1 genotoxic: qHTS screen for small molecules that induce genotoxicity in human embryonic kidney (HEK293T) cells expressing luciferase-tagged ELG1 | HEK293T ELG1-luciferase reporter, luminescence, 16 h | Potency, µM (top dose mostly 46 µM), inactives show at the highest dose activity change, positive = activation, most hits filed as activators | 330,000 tested, 1.3% active | AID 504466, 2011; note: % of control where 0% means no effect; nearly all actives have a fitted effect of over 60% in size
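Luminescence read-out: rising ELG1-luciferase signal, reflecting elevated ELG1 protein under genetic stress, flags genotoxic compounds. Cells were treated for 16 hr at 37 °C before ONE-Glo detection.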
Rab9 promoter act: qHTS Assay for Rab9 Promoter Activators | Potency, µM (top dose mostly 9.22 µM), for the others: top-dose activation, negative = inhibition, most hits filed as activators | Huh7 Rab9 promoter-luciferase reporter, luminescence, 24 h | AID 485297, 2010 | 320,000 tested, 2.8% active; note: % of control where 0% means no effect; nearly all actives have a fitted effect of over 60% in size
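Measured in stably transfected Huh7 cells bearing a Rab9 promoter–luciferase construct: 24 h compound treatment at 37 °C, followed by luminescence detection.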
NPC1 prom act: qHTS Assay for NPC1 Promoter Activators; Huh7 NPC1 promoter luciferase reporter, 24 h; AID 485313, 2010; Potency, µM (doses to about 9.22 µM), without a hit: top-dose activation, hits mostly activators; 320,000 tested, 2.4% active; note: % of control where 0% means no effect; nearly all actives have a fitted effect of over 60% in size
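Stably transfected Huh7 (NPC1 promoter→luciferase), 1500 cells/well in Opti-MEM + 10% FBS, 2 h settle, then compound 24 h at 37 °C. Luminescence after 10 min with Amplite reagent.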
SMN2 splice enh: qHTS Assay for Enhancers of SMN2 Splice Variant Expression; HEK293 SMN2-luciferase splicing reporter, luminescence, 30-36 h; 210,000 tested, 2.8% active; Potency, µM (highest dose often 46.1 µM), without a hit: at the highest dose activity change, positive = activation, hits mostly activators; note: % of control where 0% means no effect; nearly all actives have a fitted effect of over 55% in size
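HEK293 cells carry an SMN2 minigene-luciferase reporter in which exon 7 inclusion puts luciferase in frame. Cells were seeded at 2000 cells/well, attached for 10-12 hours, then exposed to compounds for 30-36 hours at 37C before ONE-Glo luminescence.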
FLuc counter: qHTS profiling assay for firefly luciferase inhibitor/activator using purifed enzyme and Km concentrations of substrates (counterscreen for miR-21 project); 360,000 tested, 6.9% active; purified FLuc, Km substrates, luminescence inhibition; Potency, µM (top dose mostly 57.5 µM), for the others: at the top dose activity change, negative = inhibition, hits mostly inhibitors;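 note: plate controls were vehicle for no effect and reference inhibitor for full effect; nearly all actives have a fitted effect of over 55% in size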
Target sequence (P08659 whole entry, looked up): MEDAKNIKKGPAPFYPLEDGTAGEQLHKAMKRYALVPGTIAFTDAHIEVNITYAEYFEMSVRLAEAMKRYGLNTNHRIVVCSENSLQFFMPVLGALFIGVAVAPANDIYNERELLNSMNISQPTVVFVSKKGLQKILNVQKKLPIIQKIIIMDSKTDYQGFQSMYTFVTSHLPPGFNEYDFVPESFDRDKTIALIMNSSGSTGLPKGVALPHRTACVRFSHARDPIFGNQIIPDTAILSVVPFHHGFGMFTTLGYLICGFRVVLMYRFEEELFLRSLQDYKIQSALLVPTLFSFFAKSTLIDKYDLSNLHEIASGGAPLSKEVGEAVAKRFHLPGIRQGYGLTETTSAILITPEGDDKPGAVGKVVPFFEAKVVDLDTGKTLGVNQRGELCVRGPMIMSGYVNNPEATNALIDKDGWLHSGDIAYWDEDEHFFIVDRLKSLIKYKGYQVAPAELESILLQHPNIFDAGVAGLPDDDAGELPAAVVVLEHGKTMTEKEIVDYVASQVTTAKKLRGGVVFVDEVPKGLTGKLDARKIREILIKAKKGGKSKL
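Biochemical qHTS of compounds, final roughly 60 µM downward over six points, against 10 nM purified firefly luciferase using Km concentrations of substrates (10 uM D-luciferin, 10 uM ATP) in Tris acetate pH 7.5 buffer; luminescence output.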
An asterisk follows results filed as active; ? = inconclusive; / = no result shown; [ ] = remark or other dose. Calls come from the whole dose curve; as a rule, active = well fitted curve in the direction sought with a large enough effect; inconclusive = small, poorly fitted or top-dose-only effect, or another doubt; inactive = no such curve, though single readings can be large; an effect the other way counts as inactive or inconclusive. Potency is the fitted concentration of half-maximal effect.

SMILES | ELG1 genotoxic | Rab9 promoter act | NPC1 prom act | SMN2 splice enh | FLuc counter
CCCc1nnc(NC(=O)Nc2ccccc2Cl)s1 | / | / | / | 16µM* | ?
COc1ccc(-c2csc(C3=C(O)CN(CCCN4CCCC4=O)C3=N)n2)cc1OC | 1% | 13% | -3% | ? | 8.5µM*
Brc1ccc(-c2csc(-c3ccncc3)n2)cc1 | ? | ? | 25% | ? | 4.8µM*
N/C(=N\O)c1ccc(NC(=O)c2ccc(Br)o2)cc1 | 23µM* | ? | ? | 18% | 17µM*
CCn1ncc(/C=N/NC(=O)c2cc(Cl)ccc2OC)c1C | 1% | 0% | -2% | 10% | ?
COc1ccc(NCc2nc3ccccc3n2C)cc1 | 5.2µM* | 2.2µM* | 1.8µM* | / | 11µM*
Cc1ccc(C(C(=O)NC2CCCCC2)N(C)Cc2ccccc2)cc1 (stereo not drawn) | / | / | / | -5% | -9%
CC(C)c1ccc2c(c1)[C@H]1OCC[C@H]1[C@@H](c1cccs1)N2 | 1% | -13% | -14% | -41% | 9.5µM*
CCn1c(SCC(=O)N/N=C(\C)c2ccncc2)nnc1-c1ccc(C)cc1 | -4% | 0% | 3% | / | -7%
Nc1nc(-c2ccc3c(c2)OCCO3)c(CC(=O)O)s1 | -1% | 11% | -3% | / | ?
Cc1cccc(NC(=O)/C(C#N)=C/c2ccc(C)o2)c1 | / | / | / | 13µM* | 9.5µM*
CC(=O)C1C(c2ccc(Cl)cc2)c2c(noc2C)CC1(C)O (stereo not drawn) | 5% | -3% | -2% | / | -1%
COc1ccc(CCN(C)C(=O)CSc2nc3ncc(Cl)cc3[nH]2)cc1OC | 0% | 9% | -3% | -5% | 1%
O=C1C(=Cc2cccn2-c2ccc(O)cc2)C(=O)c2ccccc21 | 1% | 0% | -1% | 5% | 3.4µM*
CNC(=O)[C@H](C)/C=C(\c1cccnc1)C(NC(=O)OCc1ccccc1)c1ccc(C(=O)OC)cc1 (stereo partly drawn) | / | / | / | -5% | /
O=[N+]([O-])c1ccc(/C=N/NC2=NS(=O)(=O)c3ccccc32)cc1 | 3% | -1% | -5% | 8% | 15µM*
CCCOc1ccc(C(=O)NC(C)C(=O)O)cc1 (stereo not drawn) | 6% | -7% | 2% | 1% | -9%
O=C(Oc1ccc(OC(=O)C2CCC2)cc1)C1CCC1 | 0% | -5% | -3% | -6% | ?
O=C1CCCc2c1sc1nc3n(c(=O)c21)CCCCC3 | ? | 25% | ? | 28% | -20%
CC(C)(C)C(=O)Nc1nc2c(s1)CN(Cc1ccccc1)CC2 | ? | 3.2µM* | ? | ? | ?
CC(O)[C@H]1CC[C@H]2[C@@H]3CC[C@H]4C[C@H](O)CC[C@]4(C)[C@H]3[C@H](O)C[C@]12C (stereo partly drawn) | -5% | -5% | 4% | / | -2%
NS(=O)(=O)c1ccc(N=Nc2ccc(O)c3ncccc23)cc1 | ? | -32% | -40% | / | ?
Cc1nc(-c2ccc(C(=O)Nc3ccccc3F)cc2)cs1 | ? | ? | 0.11µM* | 2.8µM* | 0.24µM*
O=[N+]([O-])c1ccc(O)c(/C=N/Nc2ccc(Cl)nn2)c1 | 7% | -5%[1.84 µM] | 3.2µM* | -66% | ?
CN(C)c1cccc(C(=O)N/N=C/c2ccccc2F)c1 | 1µM* | 0.35µM* | 0.71µM* | 1.4µM* | 0.6µM*
CC(=O)c1ccc(S(=O)(=O)N(C)CCCC(=O)NCc2ccc3c(c2)OCO3)cc1 | 2% | -1% | 2% | / | 14%
C[C@H](NC(=O)[C@@H]1Cc2ccccc2CN1)C(=O)NC1CCCC1 | 2% | 0% | -6% | / | 0%
CC1CC(C)CN(C(=O)CNC(=O)c2sc3ccccc3c2Cl)C1 (stereo not drawn) | -1% | 13% | 5% | / | ?

Source: PubChem BioAssay
